In PubChem BioAssay (NCI):
The panel holds about 79,000 compounds, 15% with a hit somewhere; the sample as a whole holds those more often. Rule as the data show it: active = growth inhibition above about 70%; inactive = the rest.

Legend:
[1] = NCI Yeast Anticancer Drug Screen. Data for the rad50 strain (AID 155);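 also: 0% = growth of vehicle-only cultures of the same strain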; conditions: S. cerevisiae rad50 strain growth inhibition; at 50.0 µM; active compounds read high
Summary of the method: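 Growth of the mutant yeast was measured after compound exposure and referenced to vehicle-treated cultures.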

[2] = NCI Yeast Anticancer Drug Screen. Data for the mec2-1 strain (AID 157); conditions: S. cerevisiae mec2-1 strain, at 50.0 µM, active compounds read high
Summary of the method: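 Cells of the genetically defined mec2-1 yeast strain are incubated with test compound. Inhibition of growth is calculated against vehicle-treated controls.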

[3] = NCI Yeast Anticancer Drug Screen. Data for the sgs1 mgt1 strain (AID 161);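 also: 0% = growth of cultures given vehicle only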; conditions: S. cerevisiae sgs1 mgt1 strain, at 50.0 µM, active compounds read high
Summary of the method: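 Mutant yeast exposed to compound; growth scored against vehicle-only wells.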

[4] = NCI Yeast Anticancer Drug Screen. Data for the cln2 rad14 strain (AID 165);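 also: 0% = growth equal to vehicle treated cultures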; conditions: S. cerevisiae cln2 rad14 strain, at 50.0 µM, active compounds read high
Summary of the method: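 The screen exposed genetically defined yeast (cln2 rad14) to test compounds and scored growth inhibition relative to vehicle-treated controls.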

[5] = NCI Yeast Anticancer Drug Screen. Data for the bub3 strain (AID 167); conditions: S. cerevisiae bub3 mutant strain, at 50.0 µM, active compounds read high
Summary of the method: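 Whole-cell yeast assay. The mutant strain was incubated with compounds, and growth inhibition was determined by comparison with vehicle-treated cells.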

[6] = NCI Yeast Anticancer Drug Screen. Data for the mlh1 rad18 strain (AID 175); conditions: S. cerevisiae mlh1 rad18 strain growth inhibition; at 50.0 µM; active compounds read high
Summary of the method: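 Compound-treated yeast growth, normalised to vehicle controls. Strain bears defined DNA repair mutations.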

Measured: growth inhibition

COc1cccc(C2N=NC3=C(CCCC3)N2O)c1O (configuration not stated)
inactive: [1] 14.4% | [2] 11% | [3] 10.2% | [4] 21.4% | [5] 25.1% | [6] 19.5%

CSc1nnc(CCC(=O)Nc2ccc(Cl)cc2Cl)o1
inactive: [1] 0.75% | [2] 12.5% | [3] 10.9% | [4] 10.3% | [5] 14.4% | [6] -10.2%

C[N+](C)(C)c1ccc(C(N)C(=O)O)cc1 (configuration not stated)
inactive: [1] -7.7% | [2] -18.3% | [3] -17.1% | [4] -30.1% | [5] -41.7% | [6] 2.8%

Clc1ccccc1C=NC1CCCCC1
inactive: [1] -5.1% | [2] -12.2% | [3] -0.3% | [4] -1.15% | [5] -5.85% | [6] -3.1%

Cn1cnc2c(=S)nc[nH]c21
inactive: [1] 7.75% | [2] -10% | [3] -25.1% | [4] -9.9% | [5] -8.75% | [6] -20.9%

CCN(CC)c1ncnc2c1nc(C)n2Nc1ccccc1
inactive: [1] 13.7% | [2] -3.1% | [3] 1.3% | [4] 7.4% | [5] 0.5% | [6] -10.7%

Cc1cn(C2CC(O)C(CO)O2)c(=O)nc1N1CCCCCCC1 (configuration not stated)
inactive: [1] -6.85% | [2] -4.8% | [3] -11.3% | [4] -12.3% | [5] 4.85% | [6] 0.3%

Cc1ncc([N+](=O)[O-])n1CCNC(=O)CCC(=O)NCCCn1ccnc1[N+](=O)[O-]
inactive: [1] -16.1% | [2] -22.9% | [3] -1.45% | [4] 21.7% | [5] -31.8% | [6] 14.9%

c1ccc(C2CN3CCSC3=N2)cc1 (configuration not stated)
inactive: [1] -30.4% | [2] -34.8% | [3] -19.1% | [4] 5.5% | [5] -12.2% | [6] -16.9%

CCNC(=O)Nc1ccccn1
inactive: [1] -8.4% | [2] -1.55% | [3] 8.85% | [4] 0.5% | [5] -5.05% | [6] -2.4%

CC1CCC(C(C)C)=C(C2CCCCC2)C1 (configuration not stated)
inactive: [1] -2.15% | [2] 1.65% | [3] -3.65% | [4] -7.05% | [5] -9.8% | [6] 6.65%

CCOc1cc2c(cc1Cc1ccc3c(c1)OCO3)OCO2
inactive: [1] -8.15% | [2] -11.8% | [3] -5.6% | [4] -12.1% | [5] 4.35% | [6] 1.3%

O=C1c2ccccc2C(=O)N1Br
inactive: [1] 0.15% | [2] -19.5% | [3] 6.5% | [4] 10.8% | [5] 3.6% | [6] 18.9%

CCN(CC)CCCCNc1ccnc(N)n1
inactive: [1] -8.65% | [2] -10.5% | [3] 2.7% | [4] -23.3% | [5] 18.2% | [6] 16%

CN(C)c1ccc(/C=C(\NC(=O)c2ccccc2)c2nn(C)c(=O)o2)cc1
inactive: [1] -15.8% | [2] -4.8% | [3] -11.1% | [4] -20.9% | [5] -1.4% | [6] -22.6%

N#CCc1ccc(C(C#N)C(=O)CCC(=O)C(C#N)c2ccc(CC#N)cc2)cc1 (configuration not stated)
inactive: [1] 11.7% | [2] 11.3% | [3] -13.1% | [4] 34.1% | [5] -0.3% | [6] 22.1%

COc1cc2c(OC)cc1CSCc1sc(C)c(c1Br)CSC2
inactive: [1] 19.1% | [2] 21.5% | [3] 4.7% | [4] -26.6% | [5] 12.7% | [6] 14.8%

NCCCCCCCCCCCCN
inactive: [1] -6.15% | [2] -11.8% | [3] -0.3% | [4] -37.2% | [5] -13.5% | [6] 19%

CCCCN=C1NS(=O)(=O)c2ccccc21
inactive: [1] 15.5% | [2] -11.5% | [3] 13.2% | [4] -8.15% | [5] 0% | [6] -0.6%

CC1=C(c2cc(C(=O)Nc3ccc(Cl)cc3)nc(=S)[nH]2)Sc2ccccc2N1
inactive: [1] -30.9% | [2] -15.2% | [3] -46% | [4] -1.45% | [5] -5.65% | [6] -35.4%

CC(=O)CC(=O)NC(C)c1ccccc1 (configuration not stated)
inactive: [1] -4.05% | [2] -12.8% | [3] -4.65% | [4] -18.5% | [5] -7.3% | [6] 3.2%

O=C(O)CCNc1ncnc2nc[nH]c12
inactive: [1] -65.5% | [2] -13.2% | [3] -33.5% | [4] -34.6% | [5] 24.4% | [6] -19.9%

CC1CN(c2nc3ccccc3o2)C(C)CN1c1nc2ccccc2o1 (configuration not stated)
inactive: [1] -7.15% | [2] 5.6% | [3] -9.1% | [4] 11.8% | [5] 9.9% | [6] -12.3%

N#CC(C(=O)CCc1nc2ccccc2[nH]1)c1nc2ccccc2s1 (configuration not stated)
inactive: [1] 6.75% | [2] -3.5% | [3] -9.55% | [4] -17.8% | [5] 4.35% | [6] -0.6%

COc1cc(/C=N/NC(N)=S)cc(OC)c1
inactive: [1] -4.1% | [2] -11.2% | [3] -15.1% | [4] -35.9% | [5] -17.6% | [6] -11.8%

CC(=O)OC/C=C/CN(C)C
inactive: [1] 9.3% | [2] 4.6% | [3] -7.25% | [4] 7.8% | [5] -6.2% | [6] 16.5%

C=CCOC(C)OCC=C
inactive: [1] 17.9% | [2] 7.9% | [3] -1.35% | [4] -23.5% | [5] 13.3% | [6] -0.15%

CCOC(=O)c1nnc(-c2ccccc2)nc1Cl
inactive: [1] -2.55% | [2] 3.45% | [3] 0.15% | [4] -12.9% | [5] 3.7% | [6] 4%

CC(=O)Nc1c(Nc2ccc3c(=O)[nH]ccc3c2C)cc[nH]c1=O
inactive: [1] 22.1% | [2] 13.7% | [3] 17.1% | [4] 14.5% | [5] 10.4% | [6] 27.5%

COC(=O)CCC(N)C(=O)O (configuration not stated)
inactive: [1] 10.2% | [2] -11.2% | [3] -7.15% | [4] -10.3% | [5] -24.9% | [6] -4.2%

O=[N+]([O-])c1ccc(-c2noc(-c3ccccc3)c2C2=NCCN2)cc1
inactive: [1] -9.85% | [2] -6% | [3] 5.25% | [4] 4.75% | [5] 7.8% | [6] 7.6%

Cc1ccc(C(C)C)cc1OC(=O)NC1CCCCC1
inactive: [1] -4% | [2] 9.3% | [3] 9.9% | [4] -13.2% | [5] -23.4% | [6] -0.6%

COC1CC(NC(=O)c2ccccc2)C(O)C(C)O1 (configuration not stated)
inactive: [1] 8.65% | [2] 18.3% | [3] 11.6% | [4] 10.6% | [5] 0.8% | [6] 8.5%

O=S(=O)(O)CO
inactive: [1] 16.9% | [2] 4.6% | [3] 26% | [4] 7.35% | [5] -7.7% | [6] 20.4%

Cc1ccc(S(=O)(=O)OC2C(OC(=O)c3ccccc3)OCC(O)C2O)cc1 (configuration not stated)
inactive: [1] 23.6% | [2] 2.45% | [3] 6.1% | [4] -11.8% | [5] 6.5% | [6] 3.35%

CCOC(=O)C(C#N)(Cc1ccccc1CC(C#N)(NC(C)=O)C(=O)OCC)NC(C)=O (configuration not stated)
inactive: [1] -4.9% | [2] -0.25% | [3] -10.1% | [4] -0.3% | [5] -3.4% | [6] 10.7%

CC1(c2ccc(Cl)cc2)NC(=O)NC1=O (configuration not stated)
inactive: [1] -27.3% | [2] 3.1% | [3] -7.65% | [4] -29.5% | [5] 9.85% | [6] -20.1%

C/C(=N\NC(=S)Nc1cccc2cccc(S(=O)(=O)O)c12)c1ccccn1
inactive: [1] 3.4% | [2] -0.35% | [3] -18.2% | [4] -5.55% | [5] -7.4% | [6] 2.85%

COc1cc(/C=C(\C#N)C(N)=C(C#N)C#N)cc(O)c1O
inactive: [1] -32.5% | [2] -20.8% | [3] -19.6% | [4] 0.65% | [5] -24.3% | [6] -18.8%

Cc1sc2[nH]c(=O)oc(=O)c2c1C
inactive: [1] 44% | [2] -10.1% | [3] 36.2% | [4] 30.1% | [5] 10.5% | [6] 55.8%

NC(=O)CSCC(N)C(=O)O (configuration not stated)
inactive: [1] -9.75% | [2] -26.4% | [3] -13.1% | [4] -21.9% | [5] -28.5% | [6] -20%

Cc1ccc(C)n1-n1c(-c2ccccc2)n[nH]c1=O
inactive: [1] -19.8% | [2] -20.9% | [3] -2.7% | [4] -3.4% | [5] -27.7% | [6] -12.3%
